Experimental data from PubChem BioAssay (Tox21).
Inconclusive results are not listed. Entries that show only a call come without a potency. The source made the active and inactive calls. The call rests on the fitted dose curve; in most records, active means well fitted inhibition curve with a large enough effect in the signal ratio in the repeat runs (not every such curve was filed as active); inconclusive means weak or mixed curves, or effect the other way; inactive means flat fitted curve, though single readings scatter; the % refers to the signal ratio.

Assay: cAMP Responsive Elements (CRE) small molecule antagonists, cell-based qHTS assay (AID 1963591)
Settings: CRE-bla HEK293T, beta-lactamase FRET ratio; series mostly up to 92.4 µM
Text: U.S. Tox21 Program National Center for Advancing Translational Sciences [NCATS] Division of Preclinical Innovation [DPI] U.S. Environmental Protection Agency [EPA] National Institutes of Environmental Health Sciences [NIEHS] National Toxicology Program [NTP] U.S. Food and Drug Administration [FDA] Tox21 Assay Overview: CREB (cyclic-AMP Responsive Element Binding Protein) is a cellular transcription factor. It binds to certain DNA sequences called cAMP Responsive Elements (CRE) and regulates the transcription of the genes. […] This cell line can be used to find agonists/antagonists of the cyclic AMP signaling pathway. The activation of the report gene under culture conditions can be detected by fluorescence intensity. This cell line has been used to screen the Tox21 10K compound library to […].
Tox21 Assay Protocol Summary: CRE-bla Hek 293T cells were suspended in assay medium (DMEM containing 10% dialyzed FBS, 0.1 mM NEAA, 1 mM sodium pyruvate and 25 mM HEPES) and dispensed at 2,000 cells/4 uL /well into 1536-well black wall/clear bottom plates using a Multidrop Combi (ThermoFisher Scientific, Waltham, MA) dispenser. After the assay plates were incubated at 37 C/5% CO2 for 18 hrs, 23 nL of compounds dissolved in DMSO, positive controls or DMSO only was transferred to the assay plate by a pintool workstation (Kalypsys, San Diego, CA), followed by addition of 1 […] uL of 1.25uM NKH477 (0.25 uM as final concentration) in assay medium using a Flying Reagent Dispenser (Aurora Discovery, San Diego, CA). The plates were incubated at 37 C and 5% CO2 for 3 hrs. Then 1 uL of LiveBLAzer B/G FRET substrate (Invitrogen, Carlsbad, CA) was added to each well using Bioraptr Flying Reagent Dispenser (FRD, Aurora Discovery, San Diego, CA). The plates were incubated at room temperature for 2 h.

| Compound | Potency |
| --- | --- |
| O=C(C(=O)c1ccccc1)c1ccccc1 | inactive |
| O=S(=O)(O)CCN1CCN(CCO)CC1 | inactive |
| Clc1cc(Cl)c(Cl)c(Cl)c1Cl | inactive |
| CCC(C)C1N=C(C)C(C)S1 (stereo not given) | inactive |
| Cc1ccc(S(N)(=O)=O)cc1 | inactive |
| O=C(O)c1cccc(C(F)(F)F)c1 | inactive |
| CC(C)=CCC/C(C)=C/C(=O)O | inactive |
| CC/C=C\CCO | inactive |
| Nc1ncnc2c1ncn2Cc1c(F)cccc1Cl | inactive |
| CC(=O)N1C[C@H](O)C[C@H]1C(=O)O | inactive |
| CCOCCC(=O)OCC | inactive |
| O=c1[nH]c(=O)c2cn[nH]c2[nH]1 | inactive |
| CC1(C)O[C@H]2CC(=O)OC[C@]23[C@H]2CC[C@@]4(C)[C@H](c5ccoc5)OC(=O)[C@H]5O[C@]54[C@]2(C)C(=O)C[C@@H]13 | inactive |
| CCc1ccc(C)nc1 | inactive |
| CC(C)N=C=NC(C)C | inactive |
| Nc1nccs1 | inactive |
| O=C(O)/C=C/c1cnc[nH]1 | inactive |
| Cc1cc(CCC(=O)OCCOCCOCCOC(=O)CCc2cc(C)c(O)c(C(C)(C)C)c2)cc(C(C)(C)C)c1O | inactive |
| CCCCNc1ccccc1 | inactive |
| CCCCOCCOCCOCCCC | inactive |

| Compound | Potency |
| --- | --- |
| CC(C)C(=O)OC(=O)C(C)C | inactive |
| CC1(C)[C@H]2CC[C@]1(C)[C@H](O)C2 | inactive |
| CC(C)c1cccc(C(C)C)c1N | inactive |
| C1CCC2OC2C1 (stereo not given) | inactive |
| NCCO | inactive |
| CCCCCCCCSCCO | inactive |
| O=C1c2ccccc2CCc2ccccc21 | inactive |
| Cc1ccccc1S(=O)(=O)O | inactive |
| C1COCCO1 | inactive |
| CCC(=O)OC(C)c1ccccc1 (stereo not given) | inactive |
| CCc1ccc(Br)cc1 | inactive |
| Brc1cc(Br)cc(Br)c1 | inactive |
| CNC1(C)C2CCC(C2)C1(C)C (stereo not given) | inactive |
| CC(O)C(C)O (stereo not given) | inactive |
| CCO[Si](OCC)(OCC)c1ccccc1 | inactive |
| c1ccc2c(c1)CCc1ccccc1N2 | inactive |
| CCCCCCCCCCCCOCC1CO1 (stereo not given) | inactive |
| OC1(c2ccc(Cl)cc2)CCNCC1 | inactive |
| C=C1CC/C=C(\C)CC[C@@H]2[C@@H]1CC2(C)C | inactive |
| N#CCC(=O)O | inactive |
